# Screen size: about 48,000 compounds; about 13,000 (27%) showed an effect of 50% or more. The list shows a part of the results.
# Tested on: Wolbachia pipientis
# Assay: Anti-Wolbachia Cell-Based Screen
# Assay type: functional
# Set-up: scale not given: in the data most compounds retested in dose-response had high values
# Settings: 5 µM
row,Structure (SMILES),Percent Effect
1,COc1ccc(/C=C/CN2CCCC3(C2)CN(C)C(=O)O3)cc1 (configuration not stated),-36.85%
2,O=C(CC1CC1)N1CC[C@@H]2[C@H](CC1)N(Cc1cccnc1)CCS2(=O)=O.O=C(O)C(F)(F)F.O=C(O)C(F)(F)F,93.65%
3,CCNC(=O)CS(=O)(=O)NC1CCC(C)CC1 (configuration not stated),91.13%
4,Cc1cnc(-c2nc(O)c3c(n2)CN(C(=O)C2CCCO2)CC3)cn1 (configuration not stated),141.1%
5,Cn1nc2c(cc1=O)CN(Cc1nnc(C3CC3)o1)CC2,7.472%
6,CN(Cc1cc(Br)cn1C)C(=O)c1cc(Cl)ccn1,-3.777%
7,CC1CN(CC(=O)Nc2ccncc2)CCN1c1nccs1 (configuration not stated),150.9%
8,Cc1cc(C(=O)N2C[C@H]3CC[C@@H]2CN(C(=O)c2ccncc2)C3)cs1,-9.465%
9,CCOc1ccc(C(=O)N2CCC(Oc3ccccc3)(C(=O)O)CC2)o1,-0.9818%
10,Cn1ccnc1C1CCN(CCC2CCOC2)CC1 (configuration not stated),-2.458%
11,CN(C)CCNc1ccc(-c2nc(-c3ccccc3F)no2)cn1,-20.15%
12,CC(C)S(=O)(=O)CC(=O)NCC(Cc1ccc(F)cc1)C(N)=O (configuration not stated),124.5%
13,CN(C)C(=O)[C@@H]1CC[C@@H]2[C@@H](CCN2Cc2nccs2)O1.O=C(O)C(F)(F)F,98.79%
14,Cc1cc(CN(C)C(=O)NC2CCC(O)CC2)no1 (configuration not stated),-5.162%
15,CCCNC(=O)[C@@H]1CCCN1[C@@H](C(=O)NC)C1CC1.Cl,-3.59%
16,CNc1cccc(C2CCCN(C(=O)c3cscn3)C2)n1 (configuration not stated),98.56%
17,Cn1cc(C2CCCN2C(=O)Cc2coc(-c3ccccc3)n2)cn1 (configuration not stated),-3.572%
18,O=C(c1cc(-c2cn[nH]c2)nc2cc(F)ccc12)N1CCS(=O)(=O)CC1,-15.17%
19,CNc1nc(CNC(=O)Nc2ccccc2SC)cs1,0.4301%
20,CC(=O)N1CCCC2(CN(Cc3ccccc3C(F)(F)F)CCO2)C1 (configuration not stated),-3.341%
21,CC(C)c1nc(C2CCCN2Cc2ccncc2Cl)no1 (configuration not stated),81.18%
22,COCC(=O)N1CCC(C(=O)N(C)CCCc2nccn2C)CC1,-11.58%
23,c1ccc(CCCN2CC[C@H](c3nnc(-c4ccccc4)o3)C2)cc1,-1.621%
24,CCC(C(=O)NCCc1ccn(-c2ccccc2)n1)N1CCCC1=O (configuration not stated),2.511%
25,O=C(O)[C@@H]1OCC(=O)N(Cc2cccc(Cl)c2)[C@@H]1c1ccccc1,105.3%
26,CCN(CC)CCNCc1cc(O)c2cc(C)ccc2n1,11.73%

row,Structure (SMILES),Percent Effect
1,Fc1ccccc1CN1CCCC2(CCN(c3ncccn3)CC2)C1.O=C(O)C(F)(F)F,3.614%
2,CC(C)c1ncc2c(n1)CN(Cc1cccc(C#N)c1)CC2,-1.681%
3,Cc1cc(N2CCC3(CCC(=O)N(CCCO)C3)CC2)nc(N(C)C)n1,15.64%
4,Cc1oc(C)c(C(=O)NCc2ccccc2S(=O)(=O)N(C)C)c1C,-1.431%
5,Fc1ccc(OC2CCN(Cc3nnc(-c4ccco4)o3)CC2)cc1,0.5253%
6,Cc1ccsc1[C@@H]1CCN(C(=O)CCC(=O)c2ccccc2)C[C@H]1O,-8.391%
7,Fc1cc(CN2CCOC3(CCOCC3)C2)ccc1Cl,8.168%
8,Cn1cc(Cl)cc1C(=O)N1CCC2(CCCN(CC3CCC3)C2=O)C1 (configuration not stated),-14.89%
9,Cc1ccc(S(=O)(=O)N2CCC(Cn3cc(C(C)(C)N)nn3)CC2)s1,-17.3%
10,Cc1cccc(CNC2CC(=O)N(Cc3cccc(F)c3)C2)c1 (configuration not stated),24.38%
11,CC(C)c1ccc(O)c(C(=O)NCc2cc[nH]n2)c1,-15.09%
12,COc1ccc(C)cc1CN1CCN(Cc2nccn2C)CC1,-6.315%
13,O=C(NCc1ccccn1)C1CN(c2nc3ccccc3s2)CCN1 (configuration not stated),4.696%
14,Cc1cc(=O)n(CC(=O)NC(C)C)c(Nc2ccc(F)c(C)c2)n1,119.3%
15,C=C(C)COc1cccc(C(=O)N(C)Cc2cc(CC)no2)c1,-19.24%
16,COc1cccc(COCC(=O)N2CCN(CC(C)(C)O)CC2)c1,-0.1486%
17,CCN(Cc1ccoc1)C(C(N)=O)c1cccc(Br)c1 (configuration not stated),12.55%
18,CC(C)NC(=O)[C@@H](NC(=O)N1CCN(c2ccc(Cl)cc2)CC1)C(C)C,-4.425%
19,CCOc1ccccc1CC(=O)N1C[C@H](C2CC2)[C@@H](N)C1,104.9%
20,Cc1ccc(CNC(=O)c2ccc(S(=O)(=O)N3C[C@@H]4C[C@H]3CN4)cc2)o1,13.35%
21,Cn1nc2c(cc1=O)CN(CC1CCCCO1)CC2 (configuration not stated),1.26%
22,O=C(Cc1cc(-c2ccc3c(c2)OCCO3)on1)NCc1ccccn1,5.76%
23,CN1CCN(C2CCN(Cc3nc(-c4ccoc4)no3)CC2)C1=O,101.9%
24,Cc1nc(CCC(N)=O)cc(C2CCNCC2)n1,77.84%
25,COc1cc(C(=O)N2CCCS2(=O)=O)cc(Cl)c1OC,11.62%
26,C=C(C)COc1ccccc1C(=O)N1CCC(C(=O)NCC)C1 (configuration not stated),83.75%
